In PubChem BioAssay (NCI):
Several values for one entry are separate records, joined by “and”; a condition that tells them apart may be missing. Equal entries are not always repeated. The panel holds about 79,000 compounds, 15% with a hit somewhere; the sample as a whole holds those more often. Values without a mark were called inactive. Activity calls are given as the source filed them. Cut-off read from the data, not from the text of the source: active = growth inhibition above about 70%; inactive = the rest.

Experiment: NCI Yeast Anticancer Drug Screen. Data for the sgs1 mgt1 strain (AID 161);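 note: 0% = growth of cultures given vehicle only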
Details: S. cerevisiae sgs1 mgt1 strain, stronger effect = higher value
Protocol: Growth inhibition of yeast strains with defined genetic alterations is measured as a screen for potential anti-cancer activity. Selected strains with alterations in DNA damage repair or cell cycle control were exposed to compounds and growth inhibition was measured relative to vehicle treated controls. The strain used in this assay is sgs1 mgt1

[1] = at 5.0 µM (retest, dose inferred, filed as 0.5)
[2] = at 50.0 µM (retest, dose inferred, filed as 5.0)

| SMILES | growth inhibition [1] | growth inhibition [2] | growth inhibition (at 50.0 µM) |
| --- | --- | --- | --- |
| CCCCCN1C(=O)C2C(C1=O)C1(Cl)C(Cl)=C(Cl)C2(Cl)C1(Cl)Cl (stereo not given) | 16% | 95% (active) | 96.4% (active) |
| c1cc2n[pH]nc2cn1 (stereo not given) | -2% | -6% | 21.2% |
| c1ccc([As+](c2ccccc2)(c2ccccc2)c2cccc3ccccc23)cc1 | 93% (active) | 100% (active) | 98.7% (active) |
| [I][Hg][CH2]C1OCCOC1[CH2][Hg][I] (stereo not given) | -1% | 2% | 99.5% (active) |
| O=C1c2ccccc2C[CH]1[Hg][Cl] (stereo not given) | 100% (active) | 99% (active) | 99.3% (active) |
| C[N+](C)(C)CC1CCCc2ccccc2C1=O (stereo not given) | 17% | 88% (active) | 91.3% (active) |
| CCCCCCCC[As](C)(=O)O | -67% | -55% | 4.5% |
| COCCOCCOC(=O)CBr | 1% | 97% (active) | 88.7% (active) |
| O=[N+]([O-])c1c[c]([Hg][Cl])c(O)[c]([Hg][Cl])c1 | 100% (active) | 78% (active) | 92.4% (active) |
| C[Se]C([Se]C)=C([Se]C)[Se]C | -1% | 99% (active) | 52% |
| C[N+](C)(C)CC1Cc2ccccc2C1=O (stereo not given) | 14% | 99% (active) | 92% (active) |
| O=C(COc1ccc(Cl)cc1C(=O)O)Nc1cccc(NC(=O)Nc2cccc(S(=O)(=O)F)c2)c1 |  |  | -12.9% |
| C#CCC1(OC(N)=O)CCCCC1 |  |  | -1.35% |
| N#CCCCCCl |  |  | 16.3% |
| O=C1C(=O)c2ccccc2-c2ccccc21 |  |  | 32.8% and 25.5% |
| CCCCCCCC[As](=O)(O)CCCCCCCC |  |  | 20.9% |
| CCCC[P+](C#Cc1ccccc1)(CCCC)CCCC |  |  | 9.5% |
| CC[C@@]1(O)C(=O)OCc2c1c(Cl)c1n(c2=O)Cc2cc3ccccc3nc2-1 |  |  | -5.85% |
